Records with an inconclusive call do not appear. Activity calls are given as the source filed them. Unless noted, calls follow the shape of the dose curve; as a rule, active = well fitted curve in the direction sought with a large enough effect; inconclusive = small, poorly fitted or top-dose-only effect, or another doubt; inactive = no such curve, though single readings can be large; an effect the other way counts as inactive or inconclusive.
Experiments:
[1] = Counterscreen for APE1 Inhibitors: Fluorescent Dye Displacement Validation Assay (AID 1707)
Procedure, shortened: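 Loss of Thiazole Orange fluorescence marks promiscuous DNA binders. The dye (250 nM) is mixed with 50 nM abasic-site dsDNA in pH7.5 Tris buffer containing MgCl2, then compounds are added and emission is read once.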

[2] = qHTS for differential inhibitors of proliferation of Plasmodium falciparum line 7G8 (AID 1815);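 also: parasite growth measured after three days of incubation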; also: potency is read from the fitted curve at half-maximal effect
[3] = qHTS for differential inhibitors of proliferation of Plasmodium falciparum line GB4 (AID 1816); conditions: Potency: Plasmodium falciparum GB4 proliferation inhibition;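 also: parasite growth measured after 72 h incubation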; also: potency is read from the fitted curve at half-maximal effect
[4] = qHTS for differential inhibitors of proliferation of Plasmodium falciparum line 3D7 (AID 1876); also: potency is read from the fitted curve at half-maximal effect
[5] = qHTS for differential inhibitors of proliferation of Plasmodium falciparum line D10 (AID 1877);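 also: parasites grown with compound for 72 h before DNA staining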; also: potency is read from the fitted curve at half-maximal effect
[6] = qHTS for differential inhibitors of proliferation of Plasmodium falciparum line Dd2 (AID 1882); conditions: Potency: Plasmodium falciparum Dd2 proliferation inhibition; also: nearly all actives have a fitted effect of over 65% in size; also: potency is read from the fitted curve at half-maximal effect
Procedure, shortened: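 RBC culture, 0.3% parasitemia / 2.5% Hct final; cpd added by pin tool in DMSO; 72 h, 37 C, 5% CO2; lysis buffer + SYBR Green I, o/n RT dark; FI 485/535; norm. to artemisinin 0.29 uM and DMSO.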

[7] = qHTS Assay for Modulators of Human Peripheral Myelin Protein 22 (PMP22) Expression/Activity (AID 1967; active = well fitted curve in the direction sought with a large enough effect in the signal ratio; the % refers to the signal ratio)
Procedure, shortened: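 Mouse MSC80 Schwann line, Pmp22 promoter–CBG68 reporter, EF-alpha–CBR internal control. 24h compound exposure, 37 °C/5% CO2, DMEM + 10% FBS. Readout: corrected green/red luminescence ratio, normalized to untreated cells; concentration-response curves fitted and classified.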

[8] = qHTS for differential inhibitors of proliferation of Plasmodium falciparum line HB3 (AID 1886); conditions: Potency: Plasmodium falciparum HB3 proliferation inhibition;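 also: parasites grown with compound for 72 h before SYBR Green readout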; also: potency is read from the fitted curve at half-maximal effect
[9] = qHTS for differential inhibitors of proliferation of Plasmodium falciparum line W2 (AID 1883); conditions: Potency: Plasmodium falciparum W2 proliferation inhibition;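 also: parasites grown with compound for 72 h before lysis and staining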; also: potency is read from the fitted curve at half-maximal effect
[10] = target: Endonuclease 4 (Escherichia coli (strain K12)) (UniProt P0A6C1); assay: Counterscreen for APE1 Inhibitors: qHTS Validation Assay for Inhibitors of Endonuclease IV (AID 1708)
Procedure, shortened: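 Measured as reaction progress, the fluorescence gain between first and third kinetic reads after adding 50 nM TAMRA/BHQ-2 THF duplex to 2 nM enzyme preincubated 15 min with compound; 2 mM MgCl2, pH 7.5.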

Measured: Potency

COc1cc2c(CCNC(C)=O)c[nH]c2cc1Cl
not listed: [8] | [9] | [10]
inactive: all other assays above

OC[C@H]1O[C@@H](n2cnc3c(NC4CCCCC4)ncnc32)[C@H](O)[C@@H]1O
inactive: [1] | [2] | [3] | [4] | [5] | [8]

CCCCN1CCC(n2c(=O)[nH]c3ccccc32)CC1
active: [9] 8.91 µM
not listed: [6] | [7] | [10]
inactive: all other assays above

Oc1ccc(C2CNCc3sccc32)cc1O (stereo not drawn)
inactive: [1]
active: [2] 8.91 µM | [3] 12.6 µM | [5] 11.2 µM | [6] 8.91 µM | [9] 11.2 µM | [8] 11.2 µM

NCCCCCCCCCCN
not listed: [9] | [10]
inactive: all other assays above

COc1ccc(NC(=O)/C=C/c2ccc(Cl)cc2)cc1
active: [2] 10 µM | [3] 11.2 µM | [4] 11.2 µM | [5] 8.91 µM | [9] 10 µM | [8] 12.6 µM
inactive: [1]

C=CC(N)CCC(=O)O (stereo not drawn)
not listed: [6] | [10]
inactive: all other assays above

O=C(/C=C/c1ccc(O)cc1)c1ccc(O)cc1O
active: [2] 10 µM | [3] 7.94 µM | [5] 12.6 µM | [9] 10 µM | [8] 12.6 µM
inactive: [1]

O=C(O)CC[C@@H](C(=O)O)N1C(=O)c2ccccc2C1=O
not listed: [6] | [7] | [10]
inactive: all other assays above

CN1C2CCC1CC(OC(=O)C(O)c1ccccc1)C2 (stereo not drawn)
not listed: [6] | [9] | [10]
inactive: all other assays above

CCCCCCCCCCCCCCCCCC(=O)OC(CC(=O)O)C[N+](C)(C)C (stereo not drawn)
not listed: [6] | [7] | [10]
inactive: all other assays above

C[C@@H](NC(=O)/C(C#N)=C/c1ccc(O)c(O)c1)c1ccccc1
active: [2] 11.2 µM | [3] 10 µM | [5] 12.6 µM | [9] 11.2 µM | [8] 11.2 µM
inactive: [1]

CC(C)Cc1ccc([C@H](C)C(=O)O)cc1
not listed: [6] | [7] | [10]
inactive: all other assays above

COC(=O)c1c(C)[nH]c(C)c1C(=O)c1ccccc1Cc1ccccc1
inactive: [1]
active: [2] 7.94 µM | [3] 7.94 µM | [4] 8.91 µM | [5] 14.1 µM | [9] 8.91 µM | [8] 12.6 µM

CN1CCc2cccc3c2C1Cc1ccc(O)c(O)c1-3 (stereo not drawn)
inactive: [1]
active: [2] 2.24 µM | [3] 2.24 µM | [4] 2 µM | [5] 2.24 µM | [9] 2.24 µM | [8] 2 µM

CC(COc1ccc(/C=C/c2ccccc2)cc1)[N+](C)(C)C (stereo not drawn)
inactive: [1]
active: [2] 7.08 µM | [3] 2.24 µM | [4] 1.26 µM | [5] 2.24 µM | [9] 2.82 µM | [8] 2 µM

Cc1ccccc1CNc1ncnc2c1ncn2C1OC(CO)C(O)C1O (stereo not drawn)
not listed: [6] | [7] | [10]
inactive: all other assays above

CN[C@H](CC(C)C)C(=O)N[C@H]1C(=O)N[C@@H](CC(N)=O)C(=O)N[C@H]2C(=O)N[C@H]3C(=O)N[C@H](C(=O)N[C@H](C(=O)O)c4cc(O)cc(O)c4-c4cc3ccc4O)[C@H](O)c3ccc(c(Cl)c3)Oc3cc2cc(c3O[C@@H]2O[C@H](CO)[C@@H](O)[C@H](O)[C@H]2O[C@H]2C[C@](C)(N)[C@H](O)[C@H](C)O2)Oc2ccc(cc2Cl)[C@H]1O
not listed: [6] | [10]
inactive: all other assays above

COc1ccccc1N1CCN(CCCCNS(=O)(=O)c2cccc3c(N(C)C)cccc23)CC1
active: [2] 7.94 µM | [3] 14.1 µM | [4] 10 µM | [9] 3.55 µM | [8] 12.6 µM
inactive: [1]

c1cnc2c(c1)ccc1cccnc12
active: [2] 1.58 µM | [3] 2 µM | [4] 2 µM | [5] 2.51 µM | [9] 1 µM | [8] 2 µM
inactive: [1]

O=c1[nH]c2ccccc2n1CCCN1CCN(C(c2ccccc2)c2ccccc2)CC1
inactive: [1]
active: [2] 7.08 µM | [3] 12.6 µM | [9] 4.47 µM | [8] 14.1 µM

OCC1O[C@H](O)C(Cl)C(O)C1O (stereo partly drawn)
not listed: [2] | [10]
inactive: all other assays above

CN(C)c1nc(N)c(C(=O)N=C(N)N)nc1Cl
inactive: [1] | [6] | [7]
active: [3] 12.6 µM | [4] 10 µM | [5] 11.2 µM | [9] 12.6 µM | [8] 12.6 µM

Cc1cc(NC(=O)Nc2ccc3c(ccn3C)c2)sn1
inactive: [1]
active: [2] 7.94 µM | [9] 7.94 µM | [8] 12.6 µM

C=C/C(C)=C/[C@@]1(C)SC(=O)C(C)=C1O
not listed: [2] | [10]
inactive: all other assays above

CCCn1c(=O)c2[nH]c(-c3ccc(OCC(=O)NCCN)cc3)nc2n(CCC)c1=O
active: [3] 10 µM | [9] 12.6 µM
inactive: [1]

O=C(/C=C/c1ccc(O)c(O)c1)OCCc1ccccc1
active: [2] 6.31 µM | [3] 5.01 µM | [4] 10 µM | [5] 12.6 µM | [9] 5.01 µM | [8] 10 µM

Oc1cc(O)cc(/C=C/c2ccc(O)c(O)c2)c1
active: [3] 8.91 µM | [4] 10 µM | [6] 12.6 µM | [9] 10 µM | [8] 12.6 µM

CC1CN(S(=O)(=O)c2cccc3cnccc23)CCN1 (stereo not drawn)
active: [3] 11.2 µM | [9] 7.94 µM
not listed: [2] | [10]
inactive: all other assays above

N.N.O=C(O)C1(C(=O)O)CCC1.[Pt]
active: [4] 12.6 µM | [9] 10 µM
inactive: [1]

O=C(O)c1cc([N+](=O)[O-])ccc1NCCCc1ccccc1
inactive: [1] | [3] | [4]

Cn1cc(C2=C(c3ccc(Cl)cc3Cl)C(=O)NC2=O)c2ccccc21
inactive: [1]
active: [2] 10 µM | [9] 7.08 µM

CN(C)c1ccc(/C=C2\C(=O)Nc3ccccc32)cc1
active: [2] 8.91 µM | [3] 12.6 µM | [9] 12.6 µM | [8] 10 µM

N#C/C(=C\c1ccc(O)c(O)c1)C(=O)NCCCc1ccccc1
active: [2] 8.91 µM | [3] 14.1 µM | [5] 11.2 µM | [9] 7.08 µM | [8] 12.6 µM

NCCCS(=O)(=O)O
inactive: [1]
active: [9] 11.2 µM

CCCCCCCC/C=C\CCCCCCCC(=O)NCCO
active: [2] 3.55 µM | [3] 2.51 µM | [4] 3.98 µM | [5] 7.94 µM | [6] 8.91 µM | [9] 2.51 µM | [8] 4.47 µM

CN1CCc2cc(NC(=O)Nc3cccnc3)ccc21
inactive: [1] | [4] | [5]

CN1[C@@H](CC(=O)c2ccccc2)CCC[C@H]1C[C@H](O)c1ccccc1
inactive: [1] | [7]

O=Nc1ccc2oc(=O)ccc2c1
inactive: [1]
active: [2] 12.6 µM | [4] 11.2 µM | [8] 12.6 µM

O=C1O/C(=C/Br)CCC1c1cccc2ccccc12 (stereo not drawn)
active: [9] 11.2 µM
inactive: [1] | [5] | [6] | [8] | [7]

COc1ccc(/C=C/C(=O)Nc2ccccc2C(=O)O)cc1OC
inactive: [10] | [6]

NO
inactive: [1] | [7]

CCCCCCCCCCCCCCCC(=O)NCC(COP(=O)([O-])OCC[N+](C)(C)C)OCC (stereo not drawn)
not listed: [1] | [3] | [9]
inactive: all other assays above

NCCNC(=O)c1ncsc1-c1cccc(F)c1
inactive: [1] | [4] | [5] | [8]

N#C/C(=C\c1c[nH]c2ccccc12)C(=O)c1ccc(O)c(O)c1
active: [3] 12.6 µM | [4] 12.6 µM | [5] 15.8 µM | [9] 8.91 µM | [8] 12.6 µM

CN=c1nc(-c2ccccc2)n(-c2ccccc2)s1
inactive: [1]
active: [2] 10 µM | [3] 10 µM | [9] 10 µM

Brc1c(Br)c(Br)c2n[nH]nc2c1Br
not listed: [1] | [9] | [10]
inactive: all other assays above

COc1cccc(C(=O)NCCN2CCN(c3ccc(Cl)cc3)CC2)c1
inactive: [1] | [3] | [6] | [8]
active: [9] 14.1 µM

C=C[C@@H]1CN2CC[C@@H]1C[C@H]2[C@H](O)c1ccnc2ccc(OC)cc12
active: [6] 0.316 µM
inactive: [1]

CCCCCCCCCCCCCCCCCCNC(=O)OCC(COP(=O)([O-])OCC[n+]1ccsc1)OC (stereo not drawn)
inactive: [1] | [5] | [6] | [7]
active: [3] 11.2 µM | [8] 11.2 µM

COc1cc(OC)c(/C=C2/C(=O)Nc3ccccc32)c(OC)c1
inactive: [1] | [5] | [6]

Source: PubChem BioAssay (NCATS)
